# ± gives the standard deviation.
# T1: HaloTag-ATRX ADD domain (163-292)
# T1 chain: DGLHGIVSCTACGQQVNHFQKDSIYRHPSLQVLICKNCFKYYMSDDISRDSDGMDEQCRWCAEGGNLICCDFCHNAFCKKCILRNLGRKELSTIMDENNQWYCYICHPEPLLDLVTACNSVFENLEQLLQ
# Experiments:
# Test in all cases: peptide microarray binding signal (635 nm), min-max normalized on array (fraction of array maximum); higher = stronger binding
# [1] = target: T1, HaloTag-ATRX ADD domain (163-292)
# How it was run: (§1)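 Within each library, mean intensities of triplicate spots were min-max scaled to give the binding signal. The spots were histone 13-mer peptide–cellulose conjugates on nitrocellulose with a Cy3 tracer, blocked overnight at 4°C. They were then probed for 1 h at 4°C using biotin-labelled HaloTag reader fusions (10 nM to 1 μM) with streptavidin-Alexa Fluor 647 or rabbit histone antibodies (1:10,000 to 1:2,000) with anti-rabbit Alexa 647, and scanned at 635 nm for signal and 532 nm for misprints on an Axon GenePix 4000B.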
# [2] = target: HaloTag-ING2 PHD (mouse Ing2 200-280)
# How it was run: as §1
# [3] = target: anti-H3K4me3 antibody ab8580
# How it was run: as §1
# [4] = target: anti-H3K9me3 antibody ab8898
# How it was run: as §1
# [5] = peptide region: H4 38-50, peptide modifications: H4K44me1 H4R45cit, binder concentration: 1:2,000 dilution
# [6] = peptide region: H4 38-50, peptide modifications: H4K44me1 H4R45cit, binder concentration: 1:10,000 dilution
# [7] = peptide region: H4 16-28, peptide modifications: H4R19me2s H4K20me3, binder concentration: 1:2,000 dilution
# [8] = peptide region: H4 16-28, peptide modifications: H4R19me2s H4K20me3, binder concentration: 1:10,000 dilution
# [9] = peptide region: H4 38-50, peptide modifications: H4K44me1, binder concentration: 1:2,000 dilution
# [10] = peptide region: H4 38-50, peptide modifications: H4K44me1, binder concentration: 1:10,000 dilution
# [11] = peptide region: H4 16-28, peptide modifications: H4R19me2a, binder concentration: 1:2,000 dilution
# [12] = peptide region: H4 16-28, peptide modifications: H4R23cit, binder concentration: 1:2,000 dilution
# [13] = peptide region: H4 16-28, peptide modifications: H4R23cit, binder concentration: 1:10,000 dilution
# [14] = peptide region: H4 16-28, peptide modifications: H4R19me1 H4K20ac, binder concentration: 1:2,000 dilution
# [15] = peptide region: H4 16-28, peptide modifications: H4R19me1 H4K20ac, binder concentration: 1:10,000 dilution
# [16] = peptide region: H4 16-28, peptide modifications: H4R19me2s, binder concentration: 1:2,000 dilution
# [17] = peptide region: H4 16-28, peptide modifications: H4R23me2s, binder concentration: 1:2,000 dilution
# [18] = peptide region: H4 38-50, binder concentration: 1:2,000 dilution
# [19] = peptide region: H4 38-50, binder concentration: 1:10,000 dilution
# [20] = peptide region: H4 16-28, peptide modifications: H4R19me2a H4K20me1, binder concentration: 1:2,000 dilution
# [21] = peptide region: H4 16-28, peptide modifications: H4R19me2a H4K20me1, binder concentration: 1:10,000 dilution
# [22] = peptide region: H4 16-28, peptide modifications: H4R19me2s H4K20me2, binder concentration: 1:2,000 dilution
# [23] = peptide region: H4 16-28, peptide modifications: H4R19me2s H4K20me2, binder concentration: 1:10,000 dilution
binder,measurement,setting,value
ARRGGVKRISGLI [H4 38-50 A R R G G V Kme Rcit I S G L I],peptide microarray binding signal,"[1]; peptide region: H4 38-50, peptide modifications: H4K44me1 H4R45cit, binder concentration: 50 nM",0.00502 ± 0.00054
same,peptide microarray binding signal,"[1]; peptide region: H4 38-50, peptide modifications: H4K44me1 H4R45cit, binder concentration: 500 nM",0.0041 ± 5.8e-05
same,peptide microarray binding signal,"[2]; peptide region: H4 38-50, peptide modifications: H4K44me1 H4R45cit, binder concentration: 10 nM",0.00603 ± 0.00023
same,peptide microarray binding signal,"[2]; peptide region: H4 38-50, peptide modifications: H4K44me1 H4R45cit, binder concentration: 100 nM",0.00652 ± 0.0007
same,peptide microarray binding signal,[3]; [5],0.00106 ± 0.00014
same,peptide microarray binding signal,[3]; [6],0.0016 ± 2.7e-05
same,peptide microarray binding signal,[4]; [5],0.00074 ± 1.7e-05
same,peptide microarray binding signal,[4]; [6],0.00133 ± 2.3e-05
KRHRKVLRDNIQG [H4 16-28 K R H Rme2s Kme3 V L R D N I Q G],peptide microarray binding signal,"[1]; peptide region: H4 16-28, peptide modifications: H4R19me2s H4K20me3, binder concentration: 50 nM",0.006019 ± 4.1e-05
same,peptide microarray binding signal,"[1]; peptide region: H4 16-28, peptide modifications: H4R19me2s H4K20me3, binder concentration: 500 nM",0.00524 ± 0.00012
same,peptide microarray binding signal,"[2]; peptide region: H4 16-28, peptide modifications: H4R19me2s H4K20me3, binder concentration: 10 nM",0.01444 ± 0.00013
same,peptide microarray binding signal,"[2]; peptide region: H4 16-28, peptide modifications: H4R19me2s H4K20me3, binder concentration: 100 nM",0.0125 ± 0.00075
same,peptide microarray binding signal,[3]; [7],0.0051 ± 0.00088
same,peptide microarray binding signal,[3]; [8],0.00451 ± 0.0013
same,peptide microarray binding signal,[4]; [7],0.00438 ± 0.0021
same,peptide microarray binding signal,[4]; [8],0.00663 ± 0.00022
ARRGGVKRISGLI [H4 38-50 A R R G G V Kme R I S G L I],peptide microarray binding signal,"[1]; peptide region: H4 38-50, peptide modifications: H4K44me1, binder concentration: 50 nM",0.00765 ± 0.00015
same,peptide microarray binding signal,"[1]; peptide region: H4 38-50, peptide modifications: H4K44me1, binder concentration: 500 nM",0.0147 ± 0.0013
same,peptide microarray binding signal,"[2]; peptide region: H4 38-50, peptide modifications: H4K44me1, binder concentration: 10 nM",0.01074 ± 8.4e-05
same,peptide microarray binding signal,"[2]; peptide region: H4 38-50, peptide modifications: H4K44me1, binder concentration: 100 nM",0.0234 ± 0.0011
same,peptide microarray binding signal,[3]; [9],0.00691 ± 0.00072
same,peptide microarray binding signal,[3]; [10],0.00719 ± 0.00029
same,peptide microarray binding signal,[4]; [9],0.00751 ± 0.0003
same,peptide microarray binding signal,[4]; [10],0.00703 ± 0.0019
KRHRKVLRDNIQG [H4 16-28 K R H Rme2a K V L R D N I Q G],peptide microarray binding signal,"[1]; peptide region: H4 16-28, peptide modifications: H4R19me2a, binder concentration: 500 nM",4.76e-05 ± 5.2e-07
same,peptide microarray binding signal,"[2]; peptide region: H4 16-28, peptide modifications: H4R19me2a, binder concentration: 100 nM",0.000213 ± 2.5e-06
same,peptide microarray binding signal,[3]; [11],5.66e-05
same,peptide microarray binding signal,[4]; [11],1.51e-05 ± 1.7e-07
KRHRKVLRDNIQG [H4 16-28 K R H R K V L Rcit D N I Q G],peptide microarray binding signal,"[1]; peptide region: H4 16-28, peptide modifications: H4R23cit, binder concentration: 50 nM",0.00241 ± 3.7e-05
same,peptide microarray binding signal,"[1]; peptide region: H4 16-28, peptide modifications: H4R23cit, binder concentration: 500 nM",0.00457 ± 0.00023
same,peptide microarray binding signal,"[2]; peptide region: H4 16-28, peptide modifications: H4R23cit, binder concentration: 10 nM",0.00597 ± 0.00064
same,peptide microarray binding signal,"[2]; peptide region: H4 16-28, peptide modifications: H4R23cit, binder concentration: 100 nM",0.00291 ± 0.00024
same,peptide microarray binding signal,[3]; [12],0.000925 ± 1.6e-05
same,peptide microarray binding signal,[3]; [13],0.002 ± 0.00019
same,peptide microarray binding signal,[4]; [12],0.000544 ± 6.6e-05
same,peptide microarray binding signal,[4]; [13],0.00115
KRHRKVLRDNIQG [H4 16-28 K R H Rme Kac V L R D N I Q G],peptide microarray binding signal,"[1]; peptide region: H4 16-28, peptide modifications: H4R19me1 H4K20ac, binder concentration: 50 nM",0.00448 ± 0.00018
same,peptide microarray binding signal,"[1]; peptide region: H4 16-28, peptide modifications: H4R19me1 H4K20ac, binder concentration: 500 nM",0.00967 ± 0.0016
same,peptide microarray binding signal,"[2]; peptide region: H4 16-28, peptide modifications: H4R19me1 H4K20ac, binder concentration: 10 nM",0.00627 ± 0.00047
same,peptide microarray binding signal,"[2]; peptide region: H4 16-28, peptide modifications: H4R19me1 H4K20ac, binder concentration: 100 nM",0.00609 ± 0.00066
same,peptide microarray binding signal,[3]; [14],0.00468 ± 0.0037
same,peptide microarray binding signal,[3]; [15],0.00137 ± 1.3e-05
same,peptide microarray binding signal,[4]; [14],0.000287 ± 2.9e-06
same,peptide microarray binding signal,[4]; [15],0.001557 ± 1.5e-05
KRHRKVLRDNIQG [H4 16-28 K R H Rme2s K V L R D N I Q G],peptide microarray binding signal,"[1]; peptide region: H4 16-28, peptide modifications: H4R19me2s, binder concentration: 500 nM",0.000524 ± 1.4e-05
same,peptide microarray binding signal,"[2]; peptide region: H4 16-28, peptide modifications: H4R19me2s, binder concentration: 100 nM",0
same,peptide microarray binding signal,[3]; [16],0.000491 ± 9.2e-05
same,peptide microarray binding signal,[4]; [16],3.02e-05 ± 3.4e-07
KRHRKVLRDNIQG [H4 16-28 K R H R K V L Rme2s D N I Q G],peptide microarray binding signal,"[1]; peptide region: H4 16-28, peptide modifications: H4R23me2s, binder concentration: 500 nM",0.000333 ± 1.9e-05
same,peptide microarray binding signal,"[2]; peptide region: H4 16-28, peptide modifications: H4R23me2s, binder concentration: 100 nM",0.000354 ± 1.5e-05
same,peptide microarray binding signal,[3]; [17],0.000849 ± 0.00028
same,peptide microarray binding signal,[4]; [17],1.51e-05 ± 1.7e-07
ARRGGVKRISGLI [H4 38-50 A R R G G V K R I S G L I],peptide microarray binding signal,"[1]; peptide region: H4 38-50, binder concentration: 50 nM",0.00398 ± 0.00022
same,peptide microarray binding signal,"[1]; peptide region: H4 38-50, binder concentration: 500 nM",0.00614 ± 6.4e-05
same,peptide microarray binding signal,"[2]; peptide region: H4 38-50, binder concentration: 10 nM",0.003641 ± 3.4e-05
same,peptide microarray binding signal,"[2]; peptide region: H4 38-50, binder concentration: 100 nM",0.0105 ± 0.00039
same,peptide microarray binding signal,[3]; [18],0.000434 ± 8.7e-06
same,peptide microarray binding signal,[3]; [19],0.000913
same,peptide microarray binding signal,[4]; [18],0.000151 ± 1.6e-06
same,peptide microarray binding signal,[4]; [19],0.000634 ± 1.2e-05
KRHRKVLRDNIQG [H4 16-28 K R H Rme2a Kme V L R D N I Q G],peptide microarray binding signal,"[1]; peptide region: H4 16-28, peptide modifications: H4R19me2a H4K20me1, binder concentration: 50 nM",0.00382 ± 5.3e-05
same,peptide microarray binding signal,"[1]; peptide region: H4 16-28, peptide modifications: H4R19me2a H4K20me1, binder concentration: 500 nM",0.008 ± 0.00032
same,peptide microarray binding signal,"[2]; peptide region: H4 16-28, peptide modifications: H4R19me2a H4K20me1, binder concentration: 10 nM",0.00782 ± 0.00021
same,peptide microarray binding signal,"[2]; peptide region: H4 16-28, peptide modifications: H4R19me2a H4K20me1, binder concentration: 100 nM",0.0127 ± 0.0032
same,peptide microarray binding signal,[3]; [20],0.0308 ± 0.032
same,peptide microarray binding signal,[3]; [21],0.00188 ± 8.8e-05
same,peptide microarray binding signal,[4]; [20],0.000966 ± 4.1e-05
same,peptide microarray binding signal,[4]; [21],0.0015 ± 4.4e-05
KRHRKVLRDNIQG [H4 16-28 K R H Rme2s Kme2 V L R D N I Q G],peptide microarray binding signal,"[1]; peptide region: H4 16-28, peptide modifications: H4R19me2s H4K20me2, binder concentration: 50 nM",0.003511 ± 2.9e-05
same,peptide microarray binding signal,"[1]; peptide region: H4 16-28, peptide modifications: H4R19me2s H4K20me2, binder concentration: 500 nM",0.00548 ± 0.00047
same,peptide microarray binding signal,"[2]; peptide region: H4 16-28, peptide modifications: H4R19me2s H4K20me2, binder concentration: 10 nM",0.00937 ± 0.00061
same,peptide microarray binding signal,"[2]; peptide region: H4 16-28, peptide modifications: H4R19me2s H4K20me2, binder concentration: 100 nM",0.0138 ± 0.0027
same,peptide microarray binding signal,[3]; [22],0.00208 ± 0.0003
same,peptide microarray binding signal,[3]; [23],0.00325 ± 0.00014
same,peptide microarray binding signal,[4]; [22],0.000966 ± 0.00022
same,peptide microarray binding signal,[4]; [23],0.00225 ± 0.00011

# Reference: the supplement of paper PMC4022240
